The values that follow come from PubChem BioAssay AID540259 (Broad Institute, 2011).

Potency and affinity values are given separately. Active and inactive are the calls of the source.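 The calls were made as follows: active = cell killing, meaning signal decrease, with fitted half-maximal dose at or below ten times the top valid tested dose; inconclusive = poor fit, or flat curve with 30 to 70% signal loss; inactive = the rest.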

The nature of this experiment: HeLa cell cytotoxicity, dose response, cytotoxicity control for MITF activator project, CellTiter-Glo luminescence, cherry-pick samples (AID 540259).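 Also: 0% = DMSO neutral control and -100% = mitoxantrone positive control.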 The note with it: HeLa viability, CellTiter-Glo ATP luminescence, 24 h; series mostly up to 35 µM; activity change, negative = cytotoxicity: at the top concentration. (In ATP-based viability assays light output follows the ATP content of the culture.)
With `Cc1cc(NC(=O)Nc2ccc3c(ccn3C)c2)sn1`, the “activity change, negative = cytotoxicity” value was 12.1% (inactive).
Then `CC(=O)NCCC1CCCCN1C(=O)c1cc(COc2cc(C)ccc2C)on1` (stereo unspecified), with 4.53% (inactive).
`COc1ccccc1Nc1nc(C)cs1`: the “activity change, negative = cytotoxicity” value is 25.3% (inactive).
With `CC(=O)c1cnc2c(-c3cccc(Br)c3)cnn2c1C`, the “activity change, negative = cytotoxicity” value is -3.45% (inactive).
As to `O=C(N/N=C/c1ccsc1)c1ccc2c(c1)OCO2`, the “activity change, negative = cytotoxicity” value is -0.009% (inactive).
Turning to `COc1ccc(-c2ccc3oc(-c4ccsc4)cc(=O)c3c2)cn1`, the “activity change, negative = cytotoxicity” value was 9.06% (inactive).
For `O=C(Nc1ccc(NC(=O)c2ccccc2F)cc1)c1cccs1`, the “activity change, negative = cytotoxicity” value was -13.1% (inactive).
As for `CC1CCc2sc(C(=O)Nc3ccc(C(N)=O)cc3)cc2C1` (stereo unspecified), the “activity change, negative = cytotoxicity” value was 10.9% (inactive).
Consider `O=C(NCc1ccccn1)Nc1ccc(Br)cc1Cl`, for which the “activity change, negative = cytotoxicity” value was 13.2% (inactive).
Turning to `COc1cc(SC)ccc1C(=O)NCC1CCCCC1`, the “activity change, negative = cytotoxicity” value was -6.12% (inactive).
Regarding `O=C(Cc1ccccc1)Nc1ccc2c(c1)OC1(CCCC1)O2`, the “activity change, negative = cytotoxicity” value was 10.1% (inactive).
As to `Cc1nc(SCc2ccccc2)nc2c1CCC2`, the “activity change, negative = cytotoxicity” value was -15.5% (inactive).
As to `COC(=O)C(Cc1ccc(O)cc1)N1Cc2ccccc2C1=O` (stereo unspecified), the “activity change, negative = cytotoxicity” value was 1.59% (inactive).
On to `CCCCCc1ccc(-c2ccc(OC)cc2)nc1`, for which the “activity change, negative = cytotoxicity” value was 4.7% (inactive).
As for `Cc1cccc(Nc2nc3c(s2)CCCC3)c1`, the “activity change, negative = cytotoxicity” value was -9.87% (inactive).
Take `Cc1cc(C)n2nc(SCN3C(=O)c4ccccc4C3=O)nc2n1`: the “activity change, negative = cytotoxicity” value was -0.893% (inactive).
On to `O=C(Nc1ccccc1)N1CCC(c2ccccc2)C1` (stereo unspecified), for which the “activity change, negative = cytotoxicity” value was -0.372% (inactive).
In the case of `Clc1ccc(C#Cc2cccnc2)cc1`, the “activity change, negative = cytotoxicity” value was 8.41% (inactive).
Then `Cc1ccnc(NC(=O)C2CC(=O)N(Cc3ccccc3)C2)c1` (stereo unspecified), with 18.2% (inactive); and `CN(C)c1ccc(CSc2ccccc2)cc1`, with 4.63% (inactive).
On to `CC(C)(C)c1ccc(C(=O)Nc2ccc(F)cc2)s1`, for which the “activity change, negative = cytotoxicity” value was 15.4% (inactive).
On to `COc1ccc(Nc2nc(N)c3ccccc3n2)c(OC)c1`, for which the “activity change, negative = cytotoxicity” value is -7.04% (inactive).
In the case of `COc1ccc(-c2noc(-c3cccc(OC)c3OC)n2)cc1OC`, the “activity change, negative = cytotoxicity” value was -1.26% (inactive).
As to `CN(C)c1ccc(/C=C/c2cccc[n+]2[O-])cc1`, the “activity change, negative = cytotoxicity” value was 9.81% (inactive).
For `CC(C)(C)c1ccc(SCCc2ccccn2)cc1` the value was 10.3% (inactive).
Take `Cc1ccc(S(=O)(=O)Nc2cccc(-c3ccc(N4CCCCCC4)nn3)c2)cc1`: the “activity change, negative = cytotoxicity” value was -18.1% (inactive).
Turning to `CC(=O)Nc1nnc(COc2ccc(Cl)cc2)s1`, the “activity change, negative = cytotoxicity” value is 5.53% (inactive).
Regarding `COc1ccccc1C(=O)NCCC(=O)NC1CCC(C)CC1` (stereo unspecified), the “activity change, negative = cytotoxicity” value was 9.79% (inactive).
On to `Cc1ccc(O)c(-n2nc3ccccc3n2)c1`, for which the “activity change, negative = cytotoxicity” value is 1.3% (inactive).
Regarding `COc1ccc(NC(=O)c2ccc3c(c2)OCO3)cc1Cl`, the “activity change, negative = cytotoxicity” value was 1.24% (inactive).
Then `CCCC(=O)N1c2ccc(-c3csc(N)n3)cc2CC1C` (stereo unspecified), with 16% (inactive); and `CC(=O)c1cccc(NC(=O)c2cc3nc(C)cc(C)n3n2)c1`, with -6.5% (inactive); and `CC(=O)N(c1ccccc1)c1nnc(-c2cnc(C)cn2)s1`, with -1.1% (inactive).
Then `Cc1[nH]n(-c2cccc(Cl)c2)c(=O)c1C=NCC(C)C`, with 11% (inactive); and `Cc1ccc(CNc2ccc3c(c2)ncn3C(C)C)cc1`, with -10.8% (inactive); and `COc1ccc(C(=O)c2ccc(CC#N)s2)cc1`, with -7.56% (inactive).
